This is a sample that favours compounds with a hit; in the whole collection about 0.92% have one here.
MEP2 TOR yeast: alters MEP2-GFP fluorescence in TOR pathway yeast screen; GFP response vs DMSO, % at 10 µM; AID 2016; hit rate 0.51% among 330,000; S. cerevisiae MEP2-GFP strain, flow cytometry GFP, 3 h; 100% = DMSO control level;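 active means GFP response versus DMSO above a set limit, roughly screen mean plus 3 SD, cut at about 180% in these data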;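 further: median GFP fluorescence of the barcode-gated MEP2-GFP cells per well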
LAP4 TOR yeast: yeast TOR pathway LAP4-GFP modulation; GFP response vs DMSO, % at 10 µM; S. cerevisiae LAP4-GFP multiplex, flow cytometry GFP, 3 h; median GFP as percent of DMSO wells; hit rate 0.34% among 320,000;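 active means GFP response vs DMSO above a set limit, about the screen mean plus 3 SD, cut at about 150% in these data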
AGP1 TOR yeast: yeast TOR pathway AGP1-GFP modulation | GFP response vs DMSO, % at 10 µM | hit rate 0.02% among 320,000 | S. cerevisiae AGP1-GFP multiplex flow cytometry, 3 h; GFP as percent of DMSO wells;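 active means GFP response relative to DMSO above a set limit, near screen average plus 3 SD, cut at about 150% in these data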;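 further: median GFP channel fluorescence of the gated AGP1 strain per well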
RPL19A-GFP yeast: yeast TOR pathway RPL19A-GFP modulation; percent response vs DMSO, % at 10 µM; hit rate 0.3% among 330,000; S. cerevisiae RPL19A-GFP strain, flow cytometry, 3 h; stronger effect = lower value;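 active means percent response vs DMSO below 50%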;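 further: median channel GFP fluorescence of the barcoded RPL19A-GFP strain; lower means less RPL19A-GFP as with rapamycin TOR inhibition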
CIT2 TOR yeast: yeast TOR pathway CIT2-GFP modulation; S. cerevisiae CIT2-GFP strain, flow cytometry, 3 h; 100 means same as DMSO wells; GFP response vs DMSO, % at 10 µM; hit rate 0.065% among 320,000;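 active means GFP response relative to DMSO above a set limit, near the screen mean plus 3 SD, cut at about 150% in these data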;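 further: ratio of well median GFP fluorescence to mean of DMSO wells on the plate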
LAP4-GFP pick2: reconfirmed LAP4-GFP TOR pathway modulator in yeast; shares compounds with LAP4 TOR yeast; S. cerevisiae LAP4-GFP strain, flow cytometry GFP, 3 h; GFP response vs DMSO, % at 10 µM; hit rate 20% among 590; AID 2621;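 active means GFP signal as percent of the solvent control above about 150%, meaning raised reporter expression, limit read from the data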
MEP2 cherry2: reconfirmed MEP2-GFP TOR pathway modulator in yeast | S. cerevisiae MEP2-GFP strain, flow cytometry GFP, 3 h | shares compounds with LAP4 TOR yeast | GFP response vs DMSO, % at 10 µM | hit rate 10% among 590;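 active means GFP signal above 150% of the solvent control wells, that is a rise of more than half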;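 further: median channel GFP fluorescence of all gated yeast cells per well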
RPL19A-GFP pick2: reconfirmed modulator of RPL19A-GFP TOR reporter in yeast. AID 2623. S. cerevisiae RPL19A-GFP strain, flow cytometry GFP, 3 h; stronger effect = lower value; 100% means same as DMSO wells. hit rate 3% among 590. shares compounds with LAP4 TOR yeast. GFP response vs DMSO, % at 10 µM;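 active means under 65% GFP response relative to DMSO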;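 further: median GFP channel fluorescence per well over the all cells gate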
CIT2-GFP pick2: second confirmation of modulators of TOR reporter CIT2-GFP in yeast; shares compounds with LAP4 TOR yeast; S. cerevisiae CIT2-GFP strain, flow cytometry GFP, 3 h; DMSO control wells read 100%; GFP response vs DMSO, % at 10 µM; hit rate 8% among 590;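 active means GFP response vs DMSO above about 150%, limit read from the data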;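 further: median green fluorescence per well over all gated yeast cells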
AGP1 GFP CP2: second confirmation of modulators of TOR reporter AGP1-GFP in yeast; percent response vs DMSO, % at 10 µM; AID 2643; S. cerevisiae AGP1-GFP strain, flow cytometry GFP, 3 h; 590 tested, under 10 active; shares compounds with LAP4 TOR yeast;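 active means over 150 percent of DMSO response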;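 further: median GFP channel fluorescence over all cells without mother daughter split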
Yeast autofluor: compound is autofluorescent in yeast s288c cells | shares compounds with LAP4 TOR yeast | S. cerevisiae s288c, 520 nm autofluorescence, flow cytometry, 3 h; stronger effect = higher value; zero means same as solvent-only cells | fluorescence change (kMESF span) at 33 µM | 610 tested, under 10 active;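 active means fluorescence span over the dose series, or activity score, above about 33, limit read from the data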
Hits are given with their value; [ ] = remark or other dose.

`CC(=O)c1c(C)[nH]c(C(=O)COC(=O)c2ccc(C)s2)c1C` gave MEP2 TOR yeast inactive, LAP4 TOR yeast 153, AGP1 TOR yeast inactive, RPL19A-GFP yeast inactive, CIT2 TOR yeast inactive, LAP4-GFP pick2 inactive, MEP2 cherry2 inactive, RPL19A-GFP pick2 inactive, CIT2-GFP pick2 inactive and AGP1 GFP CP2 inactive.
For CC(=O)NC1(C(F)(F)F)C(=O)Nc2c1c(=O)[nH]c(=O)n2-c1ccccc1 (configuration not stated) the results were MEP2 TOR yeast inactive, LAP4 TOR yeast inactive, AGP1 TOR yeast inactive, RPL19A-GFP yeast inactive and CIT2 TOR yeast inactive.
For Brc1ccc(Oc2nsnc2N2CCOCC2)cc1 the results were MEP2 TOR yeast 180, LAP4 TOR yeast inactive, AGP1 TOR yeast inactive, RPL19A-GFP yeast inactive, CIT2 TOR yeast inactive, LAP4-GFP pick2 inactive, MEP2 cherry2 inactive, RPL19A-GFP pick2 inactive, CIT2-GFP pick2 inactive and AGP1 GFP CP2 inactive.
Screening CSc1nc(C)cc(-c2cc(C(=O)Nc3ccccc3)on2)n1 returned MEP2 TOR yeast inactive, LAP4 TOR yeast inactive, AGP1 TOR yeast inactive, RPL19A-GFP yeast inactive, CIT2 TOR yeast inactive, LAP4-GFP pick2 inactive, MEP2 cherry2 inactive, RPL19A-GFP pick2 inactive, CIT2-GFP pick2 inactive and AGP1 GFP CP2 inactive.
`Cc1cc(C)c(S(=O)(=O)N2CCC(C(=O)NCc3ccc(Cl)cc3Cl)CC2)c(C)c1` gave MEP2 TOR yeast inactive, LAP4 TOR yeast 151, AGP1 TOR yeast inactive, RPL19A-GFP yeast inactive, CIT2 TOR yeast inactive, LAP4-GFP pick2 152, MEP2 cherry2 inactive, RPL19A-GFP pick2 inactive, CIT2-GFP pick2 inactive, AGP1 GFP CP2 inactive and Yeast autofluor inactive.
For CCCNc1nc(C)cc(-c2cc(C(=O)NCc3ccccc3)on2)n1 the results were MEP2 TOR yeast inactive, LAP4 TOR yeast 153, AGP1 TOR yeast inactive, RPL19A-GFP yeast inactive, CIT2 TOR yeast inactive, LAP4-GFP pick2 inactive, MEP2 cherry2 inactive, RPL19A-GFP pick2 inactive, CIT2-GFP pick2 inactive and AGP1 GFP CP2 inactive.
For CC(=O)c1cccc(NC(=O)COc2ccccc2)c1 the results were MEP2 TOR yeast inactive, LAP4 TOR yeast inactive, AGP1 TOR yeast inactive, RPL19A-GFP yeast inactive and CIT2 TOR yeast inactive.
Cc1ccc(C(=O)/C=C/c2ccc(Br)cc2)o1 was read as MEP2 TOR yeast inactive, LAP4 TOR yeast inactive, AGP1 TOR yeast inactive, RPL19A-GFP yeast inactive and CIT2 TOR yeast inactive.
C#CCOCCOCCOCCNc1nc(N2CCN(C(=O)CCCCCCCCCCNC(=O)[C@H](CCCCN)n3cc(CCCC(=O)O)nn3)CC2)nc(N2CCN(C(=O)CCCCCCCCCCNC(=O)[C@H](CCCCN)n3cc(CCCC(=O)O)nn3)CC2)n1 was read as MEP2 TOR yeast inactive, LAP4 TOR yeast inactive, AGP1 TOR yeast inactive, RPL19A-GFP yeast inactive and CIT2 TOR yeast inactive.
`O=C(c1ccc(COCC(F)(F)F)o1)N1CCCC1` gave MEP2 TOR yeast inactive, LAP4 TOR yeast inactive, AGP1 TOR yeast inactive, RPL19A-GFP yeast inactive and CIT2 TOR yeast inactive.
COC(=O)Cc1ccc(OC(=O)c2cccc(S(=O)(=O)N3CCN(C)CC3)c2)cc1 was read as MEP2 TOR yeast inactive, LAP4 TOR yeast inactive, AGP1 TOR yeast inactive, RPL19A-GFP yeast inactive and CIT2 TOR yeast inactive.
O=C(OC1CSc2nc3ccccc3n2C1)c1ccco1 (configuration not stated) was read as MEP2 TOR yeast 283, LAP4 TOR yeast inactive, AGP1 TOR yeast inactive, RPL19A-GFP yeast 18, CIT2 TOR yeast inactive, LAP4-GFP pick2 inactive, MEP2 cherry2 inactive, RPL19A-GFP pick2 inactive, CIT2-GFP pick2 inactive and AGP1 GFP CP2 inactive.
Screening COc1ccc(N=Cc2nc(-c3ccco3)oc2O)cc1 returned MEP2 TOR yeast inactive, LAP4 TOR yeast inactive, AGP1 TOR yeast inactive, RPL19A-GFP yeast inactive and CIT2 TOR yeast inactive.
`Cc1ccccc1OCCOC(=O)c1ccc(S(=O)(=O)N2CCCC2)cc1` gave MEP2 TOR yeast inactive, LAP4 TOR yeast inactive, AGP1 TOR yeast inactive, RPL19A-GFP yeast inactive, CIT2 TOR yeast 158, LAP4-GFP pick2 inactive, MEP2 cherry2 inactive, RPL19A-GFP pick2 inactive, CIT2-GFP pick2 inactive, AGP1 GFP CP2 inactive and Yeast autofluor inactive.
`O=C(O)Cn1c2ccccc2c2n[nH]c(=S)nc21` gave MEP2 TOR yeast inactive, LAP4 TOR yeast inactive, AGP1 TOR yeast inactive, RPL19A-GFP yeast inactive and CIT2 TOR yeast inactive.
O=C1c2ccccc2C(=O)N1SC1CCCCC1 was read as MEP2 TOR yeast inactive, LAP4 TOR yeast inactive, AGP1 TOR yeast inactive, RPL19A-GFP yeast inactive, CIT2 TOR yeast inactive, LAP4-GFP pick2 inactive, MEP2 cherry2 inactive, RPL19A-GFP pick2 inactive, CIT2-GFP pick2 inactive and AGP1 GFP CP2 inactive.
`O=C(CN(C1CCCCC1)S(=O)(=O)c1ccc(Cl)cc1)N1CCOCC1` gave MEP2 TOR yeast inactive, LAP4 TOR yeast inactive, AGP1 TOR yeast inactive, RPL19A-GFP yeast inactive, CIT2 TOR yeast inactive, LAP4-GFP pick2 inactive, MEP2 cherry2 inactive, RPL19A-GFP pick2 inactive, CIT2-GFP pick2 inactive and AGP1 GFP CP2 inactive.

Screens (PubChem)
